This note sets out measurements from the supplement of paper PMC9433436.

In this test the target is T1, E. coli RNase P holoenzyme (M1 P RNA + rnpA protein) (UniProt P0A7Y8).
T1 sequence: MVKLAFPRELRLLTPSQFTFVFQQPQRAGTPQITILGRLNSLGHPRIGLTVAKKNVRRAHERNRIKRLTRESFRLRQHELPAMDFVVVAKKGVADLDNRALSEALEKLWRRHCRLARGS
Nature of the test: relative kcat/Km (krel) vs genomic leader AAAGAU (relative (reference leader = 1)); higher = faster RNase P cleavage. In outline: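 Relative kcat/Km (krel) values came from internal competition kinetics on sequencing read ratios, normalised to the genomic leader and averaged over two technical replicates. A precursor tRNA-Met pool with randomized leader positions −6 to −1 was cleaved by E. coli RNase P holoenzyme (P RNA plus C5 protein) under multiple-turnover conditions at 37 °C. The buffer held 50 mM Tris-HCl pH 8, 100 mM NaCl and 17.5 mM MgCl2, and unreacted precursor was gel-purified at ~5–30% conversion, made into cDNA libraries and Illumina-sequenced.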

Setting [1] is: fraction of substrate reacted: ~9-10% (9.79% repeat 1, 9.1% repeat 2).
Where [2] appears, read: fraction of substrate reacted: ~13-16% (15.68% repeat 1, 13.17% repeat 2).
The mark [3] stands for this setting: fraction of substrate reacted: ~26-29% (28.66% repeat 1, 26.4% repeat 2).

± gives the standard deviation of the averaged measurements. In all, about 4,100 sequences were measured (“relative kcat/Km (krel) vs genomic leader AAAGAU”: median about 1.7, highest 2% from about 6.5 on). What follows is part of a selection rich in the highest values, with near analogues and random picks from the rest.

For ATCTAG, the “relative kcat/Km” value under setting [1] is 2.49 ± 0.96, the “relative kcat/Km” value under setting [2] is 3.16 ± 1 and the “relative kcat/Km” value under setting [3] amounted to 5.72 ± 2.4.

Turning to TCCAGA, the “relative kcat/Km” value is 3.25 ± 0.89 under setting [1], 4.62 ± 0.77 under setting [2] and 7.93 ± 2.3 under setting [3].

Take TAGGTG: the “relative kcat/Km” value under setting [3] is 0.812 ± 0.66.

Consider CTTCAA, for which the “relative kcat/Km” value by setting is: under setting [1], 3.2 ± 2.3; under setting [2], 3.11 ± 0.12; under setting [3], 3.96 ± 1.1.

Regarding CTCTGG, the “relative kcat/Km” value reads like this: under setting [1], 0.652 ± 0.17; under setting [3], 1.31 ± 0.49.

As to AGTAGG, under setting [3], the “relative kcat/Km” value amounted to 1.52 ± 0.61.

Turning to AGTCAT, the “relative kcat/Km” value by setting is: under setting [1], 3.31 ± 1.6; under setting [2], 5 ± 1.1; under setting [3], 6.79 ± 3.2.

As for TACCAA, the “relative kcat/Km” value runs as follows: under setting [1], 3.31 ± 1.5; under setting [2], 4.01 ± 0.25; under setting [3], 6.07 ± 1.9.

As for GATTAT, the “relative kcat/Km” value runs as follows: under setting [1], 3.36 ± 0.24; under setting [2], 4.67 ± 0.86; under setting [3], 7.25 ± 3.7.

Regarding CCCAAT, the “relative kcat/Km” value by setting is: under setting [1], 2.73 ± 0.86; under setting [2], 3.48 ± 0.28; under setting [3], 5.27 ± 1.6.

As for TTCACG, the “relative kcat/Km” value runs as follows: under setting [1], 2.05 ± 1.9; under setting [2], 2.41 ± 0.2; under setting [3], 4.56 ± 1.4.

In the case of TAGCTT, the “relative kcat/Km” value reads like this: under setting [1], 1.84 ± 0.3; under setting [2], 2.04 ± 0.21; under setting [3], 2.8 ± 1.2.

On to ATCTCC, for which the “relative kcat/Km” value runs as follows: under setting [1], 3.67 ± 0.85; under setting [2], 4.83 ± 1.4; under setting [3], 6.39 ± 2.9.

Consider TATGTG, for which, under setting [3], the “relative kcat/Km” value is 0.506 ± 0.12.

Regarding ACGTTC, the “relative kcat/Km” value under setting [1] was found to be 2.18 ± 0.36, the “relative kcat/Km” value under setting [2] is 2.45 ± 0.76 and the “relative kcat/Km” value under setting [3] is 3.59 ± 1.4.

Take TGATAT: the “relative kcat/Km” value was determined as 1.84 ± 0.025 under setting [1], 3.77 ± 0.75 under setting [2] and 6.11 ± 3.1 under setting [3].

ACATCT: the “relative kcat/Km” value under setting [1] is 2.62 ± 1.1, the “relative kcat/Km” value under setting [2] was found to be 3.25 ± 0.78 and the “relative kcat/Km” value under setting [3] was 4.12 ± 1.9.

In the case of AGCTGG, the “relative kcat/Km” value was 0.38 ± 0.056 under setting [2] and 0.572 ± 0.15 under setting [3].

Consider CTCCAG, for which the “relative kcat/Km” value is, setting by setting: under setting [1], 2.81 ± 1.9; under setting [2], 2.34 ± 0.026; under setting [3], 4.6 ± 1.3.

Turning to CGGTCC, the “relative kcat/Km” value under setting [3] was found to be 0.889 ± 0.14.

For the sequence ACGCAA, the “relative kcat/Km” value is, setting by setting: under setting [1], 1.95 ± 1.4; under setting [2], 1.95 ± 0.18; under setting [3], 2.25 ± 0.13.

Regarding CACAGG, the “relative kcat/Km” value by setting is: under setting [1], 0.41 ± 0.093; under setting [3], 1.35 ± 0.051.

On to CCTTCC, for which the “relative kcat/Km” value by setting is: under setting [1], 1.62 ± 0.022; under setting [2], 1.51 ± 1.3; under setting [3], 2.47 ± 0.27.

As for ATGTCT, the “relative kcat/Km” value under setting [1] is 1.82 ± 0.38, the “relative kcat/Km” value under setting [2] came to 2.3 ± 0.33 and the “relative kcat/Km” value under setting [3] is 2.43 ± 1.

In the case of ATCTAC, the “relative kcat/Km” value by setting is: under setting [1], 4.97 ± 1.4; under setting [2], 6.58 ± 2; under setting [3], 9.08 ± 4.5.

Regarding CTCTAG, the “relative kcat/Km” value under setting [1] was determined as 3.37 ± 2.2, the “relative kcat/Km” value under setting [2] came to 3.41 ± 0.89 and the “relative kcat/Km” value under setting [3] amounted to 5.82 ± 2.

In the case of TGTGAA, the “relative kcat/Km” value is, setting by setting: under setting [1], 2.72 ± 0.39; under setting [2], 2.92 ± 0.98; under setting [3], 3.58 ± 1.9.

Consider TACATA, for which the “relative kcat/Km” value runs as follows: under setting [1], 3.93 ± 2; under setting [2], 4.55 ± 0.65; under setting [3], 6.5 ± 2.8.

For the sequence TGCTAT, the “relative kcat/Km” value is, setting by setting: under setting [1], 2.93 ± 0.94; under setting [2], 2.69 ± 0.56; under setting [3], 3.79 ± 1.5.

In the case of GGGATA, under setting [2], the “relative kcat/Km” value turned out to be 0.415 ± 0.34.

For GCTTTC, the “relative kcat/Km” value worked out at 2.29 ± 2.1 under setting [1], 1.88 ± 0.58 under setting [2] and 2.09 ± 0.45 under setting [3].

With TCATCG, the “relative kcat/Km” value turned out to be 1.66 ± 1.1 under setting [1], 0.943 ± 0.074 under setting [2] and 1.96 ± 0.15 under setting [3].
